# Screens (PubChem)
# HCV inh: blocks hepatitis C virus; Huh7.5.1 HCVcc-Cre infection, luciferase reporter, 44 h; Potency, µM (doses to about 41.8 µM), for inactives: at the top dose activity change, negative = inhibition, most hits filed as inhibitors; 340,000 compounds, 3.4% hits; AID 651820; active means well fitted inhibition curve with a large enough effect; inconclusive means small, poorly fitted or top-dose-only effect, or another doubt; inactive means no such curve, though single readings can be large or run the other way; further: potency means the concentration at half of the fitted maximal effect
#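 1,000 cells/well; 4 h culture; + compound; + HCVcc-Cre (~0.5 moi); 44 h; luciferase substrate, RT 15 min; read 15 sec.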
# HCMV antiviral: inhibitors of human cytomegalovirus; AID 1259415; HFF cells, HCMV-luciferase reporter, 72 h; active compounds read low; 410,000 compounds, 4.5% hits; activity change, negative = inhibition, % at 57.5 µM; in the data active means activity change below about -60%; inconclusive means no clear call, values can overlap the other calls; inactive means above about -39%
#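 Steps: HFFs plated, 16 h 37C; compounds added; HCMV-luciferase added to MOI 1 PFU/cell; 72 h 37C; OneGlo reagent, 5 min room temperature; luminescence read, normalized to controls.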
# Lassa entry inh: inhibitors of Lassa virus binding or cell entry; AID 540256; Lassa virus pseudotype entry inhibition, cell reporter; Potency, µM (highest dose often 37.9 µM), for the others: top-dose activity change, negative = inhibition, hits mostly inhibitors; 300,000 compounds, 1.2% hits; calls by dose curve; tested in HEK293 cells; further: potency means the concentration at half of the fitted maximal effect; nearly all actives have a fitted effect of over 50% in size
# Marburg entry inh: Marburg virus entry inhibition; Marburg virus pseudotyped entry inhibition, cell reporter; Potency, µM (highest dose often 37.8 µM), for the others: at the top dose activity change, negative = inhibition, actives largely listed as inhibitors; 300,000 compounds, 1.8% hits; calls by dose curve; tested in HEK293 cells; further: potency means the concentration at half of the fitted maximal effect
# FMDV inh: foot and mouth disease virus antiviral activity; FMDV antiviral cell-based qHTS; Potency, µM (highest dose often 57.9 µM), without a hit: top-dose activity change, negative = inhibition, usual class: inhibitors; 410,000 compounds, 1.2% hits; AID 1159524; calls by dose curve; tested in HEK293T cells; further: read-out not given here; potency means the concentration at half of the fitted maximal effect; nearly all actives have a fitted effect of over 45% in size
# An asterisk follows results filed as active; ? = inconclusive; / = no result shown; [ ] = dose if it differs, or a comment. Sampled rows, rich in hits. Any-hit rate of the full collection: about 7.9%. On the % scale 0 is the no-effect control and ±100 the full control effect.
SMILES,HCV inh,HCMV antiviral,Lassa entry inh,Marburg entry inh,FMDV inh
Cc1ccc(NC2=C(Cl)C(=O)c3ccccc3C2=O)cc1,7.1µM*,39,13µM*,?,-37%
COc1ccc(-c2c[n+]3c(n2-c2c(C)n(C)n(-c4ccccc4)c2=O)CCCCC3)cc1,16%,1,-9%,?,27%
CCc1ccc(N(CC)C(=O)Cn2cnc3sc(C)c(S(=O)(=O)N4CCN(c5ncccn5)CC4)c3c2=O)cc1,/,-18,5%[46.1 µM],11%[46.1 µM],-7%
Cc1ccc(Cn2c(CN3CCC(C(=O)NCc4ccccc4C)CC3)cc3ccccc32)cc1,/,19,10%[46.1 µM],/,-8%
COc1cc(-c2cccc([C@H]3[C@@H]4C=CC[C@@H](C)[C@@H]4C(=O)N3Cc3ccccc3)c2)cc(OC)c1OC,10µM*,-2,/,/,-2%
Cc1cc(=O)n2c(C(=O)Nc3ccc(F)c(Cl)c3)c(C(=O)Nc3cccc(C)c3C)sc2n1,/,6,?,-2%[46.1 µM],-16%
COc1cccc(C2NC(=S)NC3=C2CCc2ccccc23)c1 (stereo unspecified),?,?,7%,3%,-2%
O=C(Cc1ccc(-n2c(=O)c3sccc3n(CC(=O)Nc3ccccc3F)c2=O)cc1)NCc1ccco1,19%,-60*,/,/,10%
CC(=O)c1ccc2c(c1)C1C(Cl)C(Sc3ccccc3[N+](=O)[O-])CC1C(C(=O)O)N2 (stereo unspecified),35µM*,-17,1%,0%,-23%
O=[N+]([O-])c1cccc(N(CC(O)CN2CCCC2)S(=O)(=O)c2ccccc2)c1 (stereo unspecified),10%,16,11%[46.1 µM],-26%[46.1 µM],5%
COc1cc2c(cc1O)C(Cc1ccc(O)cc1)NCC2 (stereo unspecified),-2%,-11,-15%,13%,-12%
O=S(=O)(c1ccccc1)c1nnn2c1nc(NCc1ccccc1)c1cc(Cl)ccc12,/,4,/,?,9%
CC(C)Oc1ccc(C(=O)Nc2ccc(Cl)c(S(=O)(=O)Nc3ccc(Cl)cc3)c2)cc1,?,-22,11µM*,?,-1%
O=C([C@H]1[C@H](CO)[C@H]2Cn3c(cccc3=O)[C@@H]1N2C(=O)c1ccc(F)cc1)N1CCCCC1,/,14,/,/,/
COc1ccc(-c2cc3nc(-c4ccc(C)cc4)cc(C(F)(F)F)n3n2)cc1,/,5,9%[46.1 µM],4%[46.1 µM],-3%
CC1(C(=O)NS(=O)(=O)c2cccc(Cl)c2)CCN1C(=O)CCc1cccs1 (stereo unspecified),/,9,/,/,1%
CC(C)=CCCC(C)CN1CCC(N2CCC(C(=O)N3CCCC3)CC2)CC1 (stereo unspecified),2.5µM*,?,/,/,?
CCn1c(=O)c2cc(C(=O)N(C)c3cc(C)ccc3OC)sc2c2ccccc21,13µM*,0,/,/,-47%
COc1ccccc1OCCNC(=O)c1ccc2c(c1)CCC2,-15%,66,28%,?,0%
O=C(Nc1ncc(Cc2cccc([N+](=O)[O-])c2)s1)c1ccco1,?,-72*,/,/,7%
Cc1cccc(NC(=O)c2nc(S(C)(=O)=O)ncc2Cl)c1,/,-108*,?,/,25µM*
CC1=Nc2cc(C(=O)NCCc3ccccc3)ccc2Sc2c(C)ccc(C)c21,/,-103*,-28%[46.1 µM],?,-21%
O=C(CSc1ccc(Cl)cc1)c1ccco1,-21%,/,-31%,-2%,19%
C=CCc1ccc(OCC(O)CN2CCN(c3ccccc3OC)CC2)c(OC)c1 (stereo unspecified),?,-7,/,/,?
CCN(CC)CCNC(=O)c1cc(Cl)c(N)cc1OC,-9%[8.37 µM],-39,?,?,-25%
SMILES,HCV inh,HCMV antiviral,Lassa entry inh,Marburg entry inh,FMDV inh
Cc1cccc(-c2nc(S(=O)(=O)c3ccc(F)cc3)c(N3CCN(c4ccccc4)CC3)o2)c1,/,-9,?,0%[46.1 µM],-11%
CN(C)Cc1nc2ccccc2c(=O)n1Cc1nc(-c2cccc([N+](=O)[O-])c2)cs1,11µM*,44,?,10%[46.1 µM],-25%
S=C(NCCc1ccc(Cl)cc1)NC1CC1,11%,-75*,/,/,26%
COc1ccccc1NC(=O)c1cc(-c2cc(OC)c(OC)c(OC)c2)nc2ccccc12,?,-6,?,3.2µM*,-22%
CCOC(=O)c1c(NC(=O)c2cccs2)sc(C)c1CC,8.9µM*,-38,-17%,?,-24%
C[N+]1(CCNC(=O)/C=N\O)CCCCC1,/,/,/,5%[46.1 µM],/
Cc1ccc(NC(=O)c2oc3ccc(S(=O)(=O)N4CCCCCC4)cc3c2C)cc1Cl,/,-15,-10%[46.1 µM],/,?
CN1CCC(=C2c3ccccc3C(O)c3ccccc32)CC1 (stereo unspecified),-6%,-13,/,/,7%
CC(Sc1nnc(-c2cccnc2)n1N)C(=O)N1CCOCC1 (stereo unspecified),10%,26,-1%[46.1 µM],?,-18%
CC1(C(=O)NS(=O)(=O)c2ccc(Cl)cc2)CCN1C(=O)c1ccc(C2CCCCC2)cc1 (stereo unspecified),/,-33,/,/,-6%
CCOC(=O)c1ccc(N2C(=O)c3n[nH]c(-c4ccco4)c3C2c2cccc(OC)c2)cc1 (stereo unspecified),/,-10,?,?,?
CC(=O)c1cccc(S(=O)(=O)N2CCN(c3nc4cc(C)cc(C)c4cc3C#N)CC2)c1,13µM*,4,-12%,?,-22%
CN(CC(=O)Nc1ccc(S(=O)(=O)N2CCCC2)cc1)Cc1c(F)cccc1Cl,?,-70*,?,5µM*,?
CCCn1c(SCC(=O)NCc2ccccc2)n[nH]c1=O,9%,-22,-4%,0%,-5%
CCOC(=O)c1c(C)[nH]c(C(=O)OCC(=O)N2CCN(S(=O)(=O)c3ccc(C)cc3C)CC2)c1C,14µM*,-29,/,/,?
C=CCS/C(N)=N\N=C\c1c(O)ccc2ccccc12,22µM*,53,/,/,44%
CC(=O)Nc1ccc2c3c(cccc13)C(=O)N(c1ccccc1)C2=O,-6%,-60*,-16%[46.1 µM],10%[46.1 µM],19%
CCC(CC)=NNC(=O)c1ccccc1OCc1ccc(F)cc1,?,?,?,0%,-21%
O=S(=O)(Nc1cccc(-c2ccc3nncn3n2)c1)c1cc(F)ccc1F,10%,0,-11%,-8%,48%
O=C(N/N=C/c1cn(-c2cccs2)nc1-c1ccccc1)c1ccccc1Br,7.1µM*,38,-13%,-28%,17%
CC(=O)c1ccc(-c2cccc([C@H]3[C@@H]4C=CC[C@@H](C)[C@@H]4C(=O)N3Cc3ccccc3)c2)cc1,11µM*,-7,/,/,-3%
CCCNC(=O)c1oc2ccc3c(c2c1C)C=CC(C)(C)O3,?,-61*,-7%,?,33%
COc1ccc(C(NC(C)=O)c2cc(Cl)c3cccnc3c2O)cc1 (stereo unspecified),10µM*,-99*,/,/,-18%
Cc1ccc(N2CC(C(=O)NC3CCCCCC3)CC2=O)cc1 (stereo unspecified),/,-64*,/,/,-18%
COc1cc(-c2cc(C(=O)Nc3ccc(S(=O)(=O)NCc4ccco4)cc3)c3ccccc3n2)cc(OC)c1OC,0.28µM*,-63*,?,?,?
